Screening results as filed in PubChem.
Shown are actives, neighbours in structure and some others; about 7.6% of the full set was active somewhere.
ELG1 DNA repair: blocks ELG1-dependent DNA repair in HEK293T cells; HEK293T ELG1-luciferase reporter, luminescence, 16 h; DNA damage induced by 5-fluorouridine; Potency, µM (titrated, usually from 46.1 µM), without a hit: top-dose activity change, negative = inhibition, usual class: inhibitors; 330,000 tested, 2.3% active; AID 504467; note: potency is the fitted concentration of half-maximal effect; % is set by controls: 0 for no effect and ±100 for the full control effect; nearly all actives have a fitted effect of over 55% in size
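Cells (2,000 per well) received 5-fluorouridine plus test compound or DMSO and were incubated 16 hr at 37 °C, 5% CO2. Luciferase activity was read by luminescence 30 min after ONE-Glo addition; signal suppression marked inhibition of damage-induced ELG1 function.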
BRCA1 expr act: BRCA1 expression activation; MCF7-BRCA1-FFLuc reporter, luminescence, 48 h; response scale: scaled: vehicle 0%, 10 µM genistein 100%; 380,000 tested, 1.1% active; Potency, µM (doses to about 46.1 µM), without a hit: top-dose activation, usual class: activators; note: potency is the fitted concentration of half-maximal effect; nearly all actives have a fitted effect of over 80% in size
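Quantitative HTS in MCF7 cells stably reporting BRCA1 expression via firefly luciferase. Compound treatment lasts 48 h at 37 °C in phenol-red free MEM. Activation is expressed relative to genistein at 10 microM and DMSO.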
p53 reactivation: restores transcriptional activity of mutant p53; H1299 p53-A138V BP100-luciferase reporter, luminescence, 24 h; Potency, µM (series often up to 92.2 µM), inactives show top-dose activity change, positive = activation, actives largely listed as activators; 320,000 tested, 0.063% active; note: potency is the fitted concentration of half-maximal effect; % of control where 0% means no effect; nearly all actives have a fitted effect of over 45% in size
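p53-null H1299 cells stably carrying temperature-sensitive p53-A138V and a BP100-luciferase reporter were pinned with compounds (4-point, 1:5 series) and held 24 hrs at 37 deg C. Luminescence was read 10 min after detection reagent.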
VP16 counter: Gal4-VP16 reporter inhibition counter-screen; Drosophila S2 Gal4-VP16 UAS-luciferase, luminescence, 20 h; AID 2546; 310,000 tested, 3.5% active; Potency, µM (titrated, usually from 53.6 µM), without a hit: top-dose activity, negative = inhibition, most hits filed as inhibitors;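 note: Gal4-VP16 expression switched on by copper sulfate through the metallothionein promoter; potency is the fitted concentration of half-maximal effect; % is set by controls: 0 for no effect and ±100 for the full control effect; nearly all actives have a fitted effect of over 50% in size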
RORg inh: inhibitors of mouse ROR gamma transcriptional activity; P51450; Drosophila S2 Gal4-RORgamma UAS-luciferase reporter, 20 h; Potency, µM (titrated, usually from 53.6 µM), without a hit: at the highest dose activity change, negative = inhibition, usual class: inhibitors; 310,000 tested, 5.4% active; note: potency is the fitted concentration of half-maximal effect; % is set by controls: 0 for no effect and ±100 for the full control effect; nearly all actives have a fitted effect of over 60% in size
Target sequence (P51450 whole entry, looked up, the tested form may be a part): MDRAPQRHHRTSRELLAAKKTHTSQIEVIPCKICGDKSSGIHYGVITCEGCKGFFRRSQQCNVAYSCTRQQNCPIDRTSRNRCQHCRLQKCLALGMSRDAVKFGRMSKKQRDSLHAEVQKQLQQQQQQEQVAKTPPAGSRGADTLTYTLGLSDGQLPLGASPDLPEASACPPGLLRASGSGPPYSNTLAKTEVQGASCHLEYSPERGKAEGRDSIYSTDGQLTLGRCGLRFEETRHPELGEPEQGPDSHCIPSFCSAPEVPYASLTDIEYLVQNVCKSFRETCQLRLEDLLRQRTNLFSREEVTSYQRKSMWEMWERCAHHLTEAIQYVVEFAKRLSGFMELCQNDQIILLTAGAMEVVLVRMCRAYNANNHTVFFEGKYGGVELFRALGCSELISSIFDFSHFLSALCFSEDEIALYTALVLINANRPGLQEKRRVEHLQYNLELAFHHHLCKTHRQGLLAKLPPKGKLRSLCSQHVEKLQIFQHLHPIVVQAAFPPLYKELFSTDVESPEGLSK
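Schneider cells (Drosophila), stable Gal4 DBD–ROR gamma + UAS-luc; 1 hr cmpd preincubation; Cu2+ induction 700 uM final; 20 hr ambient; luminescence.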
Giardia killer: Giardia lamblia killing; activity change, % at 7.66 µM, hits read low; 340,000 tested, 0.15% active; Giardia lamblia trophozoite viability; AID 540267; in the data active = activity change below about -80%; inconclusive = between about -30% and that limit;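 note: parasites exposed to compound for two days anaerobically before the ATP read; % is set by controls: 0 for no effect and ±100 for the full control effect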
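Viability, read as ATP luminescence: trophozoites at 100 cells/well, compound added, 48 hrs anaerobic at 37 deg C, then 15-30 min room-temperature development before reading.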
* hit, by the source's call; ? = inconclusive; / = not tested or not shown; [ ] = another dose, or the depositor's remark. Unless noted, calls come from the whole dose curve; as a rule, active = well fitted curve in the direction sought with a large enough effect; inconclusive = small, poorly fitted or top-dose-only effect, or another doubt; inactive = no such curve, though single readings can be large; an effect the other way counts as inactive or inconclusive.

SMILES	ELG1 DNA repair	BRCA1 expr act	p53 reactivation	VP16 counter	RORg inh	Giardia killer
COc1ccc(-c2cc(C(=O)Nc3c(C)n(C)n(-c4ccccc4)c3=O)c3ccccc3n2)cc1OC	7.3µM*	-12%	-3%	-11%	3%	14
O=C(N/N=C\c1c(O)ccc2ccccc12)c1ccc(O)cc1	-16%	-66%	21%	5.6µM*	5µM*	6
Cc1cc(NC(=O)Nc2ccc(C)c(C)c2)no1	?	7.9µM*	5%	-18%	-5%	9
COc1ccc(-c2csc3ncnc(NCCCO)c23)cc1	4.6µM*	-21%	-3%	-9%	41%	-4
COCc1cccc(NC(=O)CCc2ccccc2)c1	?	51%	13%	23%[10 µM]	19%	6
CCCCC(=O)Nc1ccc2oc(-c3cccnc3)nc2c1	?	72%	?	5%	21%	-10
CC1CC2(CCCC2)N(C(=O)c2ccccc2)Cc2ccccc21 (configuration not stated)	26%	-39%	-5%	3%	38%	-21
Cc1cc(C(=O)COC(=O)c2ccc(NC(=O)CC#N)cc2)c(C)n1C1CC1	?	4.5µM*	21%	/	/	15
CCOc1ncccc1C(=O)Nc1cc(S(=O)(=O)N(CC)CC)ccc1N1CCOCC1	5.2µM*	-30%	-3%	/	/	49
O=C(Nc1ccc2c(c1)CCC2)c1cc(F)cc(F)c1	?	3.2µM*	?	/	/	-6
CN1c2ccsc2/C(=N/NC(=O)c2c(F)cccc2F)CS1(=O)=O	-12%	2%	-1%	5µM*	3.2µM*	3
O=C(/C=C/c1cccc([N+](=O)[O-])c1)N1CCOCC1	19%	17%	3%	-7%	18%[10 µM]	-2
FC(F)(F)c1nc(NCc2ccccc2)c2nnn(Cc3ccccc3)c2n1	11%	-11%	2%	-27%	8.9µM*	5
Cc1ccc(C)c(NS(=O)(=O)c2ccc(OCC(=O)NCc3ccccn3)cc2)c1	?	-14%	-5%	-6%	?	18
CCc1ccccc1NC(=O)c1ccc([N+](=O)[O-])s1	12µM*	-68%	-1%	6%	14µM*	?
Cn1c(=O)c2c(nc(N3CCCCC3)n2CCSc2nc3ccccc3s2)n(C)c1=O	-23%	-28%	10%	-8%	36%	-4
Cn1ncc(Cl)c(Oc2ccc(C(C)(C)C)cc2)c1=O	21%	-24%	?	35µM*	-16%	-16
COc1ccc(/C=N/N2CCOCC2)cc1O	?	1%	28%	18%	30%	2
COc1ccccc1/C=C/C(=O)NC(=S)N1CCN(C)CC1	7%	-12%	4%	16µM*	11µM*	15
COc1cc(/C=C2\N=C(c3ccccc3)NNC2=O)cc(OC)c1OC	-27%	-56%	11%	-1%	-6%	5
CCOc1ccc(NC(=O)c2c(NC(=O)CN3CCN(C)CC3)sc3c2CCC3)cc1	1%	/	13%	-1%	42%	/
O=C1CN(C(=O)CSc2nc3cc(Cl)ccc3c(=O)n2Cc2ccccc2)c2ccccc2N1	?	-42%	-25%	13µM*	?	-4
CCCCNC(=O)CO/N=C(\C)c1cc2ccccc2o1	?	77%	?	4%	-2%	-2
C=CCNC(=S)NN=C1CCCCCCC1	-10%	0%	2%	4.5µM*	0.35µM*	-5
CCNC(=S)N/N=C/c1ccc(-c2ccccc2)o1	?	15%	?	1.4µM*	0.32µM*	10
SMILES	ELG1 DNA repair	BRCA1 expr act	p53 reactivation	VP16 counter	RORg inh	Giardia killer
NS(=O)(=O)c1cccc(NC(=O)c2ccc3nc[nH]c3c2)c1	-5%	-13%	-2%	-5%	2%	-14
O=C(NCC1CCCO1)c1cccc(-n2cnnn2)c1 (configuration not stated)	8%	-10%	10%	-9%	3%	7
Cc1nc2c3c(sc2c(=O)[nH]1)NC(=O)CC3c1ccccc1Cl (configuration not stated)	?	-20%	-5%	-7%	2%	-6
CC(O)(c1cccc(F)c1)c1nc(-c2ccc(Cl)cc2)cs1 (configuration not stated)	/	6%	/	/	/	/
CSc1nnc2c3c4c(sc3nc(-n3nc(C)cc3C)n12)COC(C)(C)C4	13µM*	-1%	3%	-2%	-9%	19
CCOCCCN1CN(Cc2ccco2)CNC1=S	?	12%	2%	-4%	11µM*	-20
Cc1ccc(NC(=O)CN2CCN(S(=O)(=O)c3ccc4c(c3)OCCO4)CC2)c(C)c1	/	-6%	/	/	/	/
ClCC1=Nc2ccccc2Cc2ccccc21	/	5%	/	/	/	-23
CCOc1ccccc1N1CCN(C(=O)NCc2ccc(Cl)cc2)CC1	?	-17%	-6%	-17%	12%	-5
COc1cc(/C=C2\C(=O)N(c3cccc(C(=O)O)c3)N=C2C)ccc1OCc1ccccc1	/	7.1µM*	/	/	/	/
O=C(NC(c1cccnc1)C(F)(F)F)c1cc(COc2ccc3c(c2)CCCC3)on1 (configuration not stated)	?	76%	4%	7.1µM*	?	-9
Cc1nn(-c2ccc([N+](=O)[O-])cc2)c2c1C(c1cccc(Br)c1)N1C(=N2)C(=O)Nc2ccccc21 (configuration not stated)	?	-43%	2%	2%	-20%	-5
COc1cc(/C=C2/SC(=O)NC2=O)ccc1Oc1ccc([N+](=O)[O-])cc1[N+](=O)[O-]	15%	-14%	-6%	-3%	-28%	?
O=C(NC(=S)N1CCc2ccccc21)c1ccc(Br)o1	0%	-31%	9%	0.32µM*	0.25µM*	42
CCn1c(NC(=S)Nc2ccccc2)nc2ccccc21	?	52%	7%	2.8µM*	4.5µM*	-5
Cc1ccccc1-c1ccc(/C=C2/SC(N3CCOCC3)=NC2=O)o1	8.2µM*	-35%	-9%	-8%	12%	-1
CNc1cc(C)c(C#N)c2nc3ccccc3n12	-10%	8%	/	-8%	17%	4
Cc1ccc(/C=C2/NC(=O)N(c3ccccc3)C2=O)o1	?	7.9µM*	14%	?	-44%	-12
Cc1nc(-c2ccccc2)cn(O)c1=O	-3%	2%	0%	-72%	6.3µM*	8
O=C(COC(=O)/C=C/c1cccs1)NC(c1ccccc1)c1ccccc1	?	0%	2%	-18%	-38%	16
